What is called AC50 is the concentration giving half of the maximal activity seen.

Activity calls are given as the source filed them. The calls were made as follows: active = hit-call score of the fitted dose curve at least 0.9, where 1 is the maximum; inactive = score below 0.9.

The nature of this test: CCTE_Padilla_ZF_Score.Craniofacial: CCTE's 144 Hour Post-fertilization zebrafish Assay Score for Craniofacial Malformation, Padilla Lab (AID 2284405). On the procedure:
CCTE_Padilla_ZF_Phenotype_Score is a whole embryo, multiplexed assay using zebrafish ova exposed for 144 hours post fertilization on a 96-well plate.CCTE_Padilla_ZF_Score.Craniofacial is one of one assay component(s) measured or calculated from the CCTE_Padilla_ZF_Phenotype_Score assay. It is designed to make measurements of zebrafish development as detected with brightfield microscopy of developing zebrafish embryos.Data from the assay component CCTE_Padilla_ZF_Score.Craniofacial was analyzed into 1 assay endpoints. This assay endpoint, CCTE_Padilla_ZF_Score.Craniofacial, was analyzed in the positive analysis fitting direction relative to DMSO as the negative control and baseline of activity. Using a type of viability reporter, gain-of-signal activity can be used to understand changes in developmentals as they relate to the whole embryo. To generalize the intended target to other relatable targets, this assay endpoint is annotated to the zebrafish development intended target family, where the subfamily is craniofacial morphogenesis.
Zebrafish husbandry: Wild type adult zebrafish (Danio rerio; undefined outbred stock obtained from Aquatic Research Organisms, Hampton, NH, 03842) were housed in an AAALAC-approved animal facility at 28C with a 14:10 h light: dark cycle (lights on at 08:30 h). Adult fish (2-3 females per male; density = 15-20 adults per tank) were kept in one of several 9-liter (L) flow-through colony tanks (Aquaneering Inc., San Diego, CA). All adults in a colony tank were placed in a 2 L (static) breeding tank (Aquatic Habitats, Apopka, FL) one hour prior to light onset. Typically, adults from two to three colony tanks were mated on the same day. Two hours after light onset the adults were returned to the colony tank. All embryos were gathered from each breeder tank, pooled, and placed in a 28C water bath for 2 h, followed by two washes with 0.06% bleach (v/v) in 10% Hanks' Balanced Salt Solution (13.7 mM NaCl 0.54 mM KCl, 25 uM Na2HPO4, 130 uM CaCl2 100 um MgSO4 and 420 um NaHCO3,), hereafter referred to as Hanks' solution, for 5 min in order to remove any residual bacteria or fungi. Immediately following washing, the embryos were examined, and healthy embryos were separated from dead or unfertilized eggs and moved into fresh Hanks'. Chemical exposures: Zebrafish embryos were exposed in 96-well plates. Between 6- and 8-hours post fertilization (hpf), healthy embryos (with chorions) were transferred, one embryo per well, into 96 well (0.5 mL) microtiter plates (Cell Culture-Treated, Flat-Bottom Microplate 96 well [Corning Costar, Kennebunk, ME; Cat 09-761-145]) filled with 200 uL of Hanks' solution. A random number generator was used to assign the order in which the rows of embryos were plated in 96 well plates each week. After plating, the embryos were dosed with 0.8 uL of the chemical dosing solution then immediately sealed with AlumaSeal II (Excel Scientific Inc, Victorville, CA) to prevent volatilization of the chemicals, and then placed in a leakproof secondary container. These containers were placed in an incubator maintained on a 14:10 h light: dark cycle at 26C for rearing. On 5 dpf, live larvae were gently moved out of the plate with test chemicals and into a new 96 well mesh plate (Millipore Corp., Bedford, MA) with just the Hanks' solution. Once within the mesh well plate, the animals were rinsed with 400 uL of fresh Hanks' three times, and then the plates were covered with a non-adhesive material (Microseal A, BioRad, Hercules, CA), plate lid added, and then plate sides wrapped in Parafilm (PM992, Bermis Company, Neenah, WI), and returned to the incubator. […]
In the case of `C=CC(=O)OCC(F)(F)C(F)(F)C(F)(F)COC(=O)C=C`, the call was inactive.
`OCC(F)(F)C(F)(F)C(F)(F)C(F)(F)C(F)(F)C(F)(F)CO`: the AC50 was 80.4 µM (active).
`O=C(O)C(F)(F)OC(F)(F)C(F)(F)OC(F)(F)C(F)(F)OC(F)(F)F`: the compound was called inactive.
Consider `O=S(=O)(O)CCC(F)(F)C(F)(F)C(F)(F)C(F)(F)C(F)(F)C(F)(F)C(F)(F)C(F)(F)F`, for which the result was inactive.
In the case of `NC(=O)C(F)(F)C(F)(F)C(F)(F)C(F)F`, the result was inactive.
In the case of `C=C(C)C(=O)OCC(F)(F)C(F)(F)C(F)(F)C(F)F`, the compound was classed as inactive.
As for `O=S(=O)(O)CCC(F)(F)C(F)(F)C(F)(F)C(F)(F)F`, the result was inactive.
As for `NC(=O)C(F)(F)C(F)(F)C(F)(F)C(F)(F)C(F)(F)C(F)(F)C(F)(F)F`, the result was inactive.
Consider `OCC(O)CC(F)(F)C(F)(F)C(F)(F)C(F)(F)F` (stereo not given), for which the compound was called inactive.
On to `O=C(O)C(F)(F)C(F)(F)C(F)(F)OC(F)(C(F)(F)F)C(F)(F)F`, for which the outcome was inactive.
For `O=C(O)CCC(F)(F)C(F)(F)C(F)(F)C(F)(F)C(F)(F)C(F)(F)C(F)(F)F`, the outcome was inactive.
In the case of `CO[Si](C)(CCC(F)(F)C(F)(F)C(F)(F)C(F)(F)C(F)(F)C(F)(F)F)OC`, the outcome was inactive.
For the compound `FC(F)(F)C(F)(F)C(F)(F)C(F)(F)C(F)(F)C(F)(F)C(F)(F)CCI`, the compound was classed as inactive.
On to `CCOC(=O)CC(=O)C(F)(F)C(F)(F)F`, for which the compound was called inactive.
For the compound `O=C(F)C1(F)C(F)(F)C(F)(F)C(F)(F)C(F)(F)C1(F)F`, the outcome was inactive.
For `O=C(Cl)C(F)(F)C(F)(F)C(F)(F)C(F)(F)C(F)(F)C(F)(F)F`, the outcome was inactive.
For the compound `OC(O)C(F)(F)C(F)(F)F`, the compound was called inactive.
Take `OCC(O)CC(F)(F)C(F)(F)C(F)(F)C(F)(F)C(F)(F)C(F)(F)C(F)(F)C(F)(F)F` (stereo not given): the AC50 was 15.7 µM (active).
With `C=CC(=O)OCC(F)(F)C(F)(F)C(F)(F)C(F)(F)C(F)(F)C(F)(F)C(F)(F)C(F)F`, the compound was called inactive.
In the case of `O=C(O)CCC(F)(F)C(F)(F)C(F)(F)F`, the result was inactive.
For `CN(C(=O)C(F)(F)C(F)(F)C(F)(F)F)[Si](C)(C)C`, the compound was called inactive.
Turning to `NS(=O)(=O)C(F)(F)C(F)(F)C(F)(F)C(F)(F)C(F)(F)C(F)(F)F`, the AC50 was 2.66 µM (active).
Turning to `O=C(O)C(F)(F)C(F)(F)C(F)(F)OC(F)(F)F`, the outcome was inactive.
For the compound `OCC(F)(F)C(F)(F)C(F)(F)CO`, the compound was called inactive.
For `CNS(=O)(=O)C(F)(F)C(F)(F)C(F)(F)C(F)(F)C(F)(F)C(F)(F)C(F)(F)C(F)(F)F`, the AC50 was 85.1 µM (active).
Regarding `O=C(O)C(F)(F)C(F)(F)C(F)(F)C(=O)O`, the compound was classed as inactive.
Turning to `NC(=O)C(F)(F)C(F)(F)C(F)(F)F`, the compound was classed as inactive.
Turning to `COC(F)(C(F)F)C(F)(F)F` (stereo not given), the outcome was inactive.
Take `NCC(F)(F)C(F)(F)C(F)(F)C(F)(F)C(F)(F)C(F)(F)F`: the compound was classed as inactive.
In the case of `NCC(F)(F)C(F)(F)C(F)(F)C(F)(F)C(F)(F)C(F)(F)C(F)(F)C(F)(F)F`, the call was inactive.
For the compound `C[Si](Cl)(Cl)CCC(F)(F)C(F)(F)C(F)(F)C(F)(F)C(F)(F)C(F)(F)F`, the compound was classed as inactive.
Still for that read-out and setting: as for `O=S(=O)(OCC(F)(F)F)C(F)(F)C(F)(F)C(F)(F)C(F)(F)F`, the entry is “inactive”.
With `OCCCCC(F)(F)C(F)(F)C(F)(F)C(F)(F)F`, the AC50 is 39.4 µM (active).
`OCCCC(F)(F)C(F)(F)C(F)(F)C(F)(F)C(F)(F)C(F)(F)C(F)(F)C(F)(F)F`: the compound was classed as inactive.
With `O=S(=O)(Cl)C(F)(F)C(F)(F)C(F)(F)C(F)(F)C(F)(F)C(F)(F)C(F)(F)C(F)(F)F`, the result was inactive.
Consider `O=C(O)C(F)(F)C(F)(F)C(F)(F)C(F)(F)C(F)(F)C(F)(F)C(F)F`, for which the outcome was inactive.
Still for that read-out and setting: as for `NC(O)(C(F)(F)F)C(F)(F)F`, the entry is “inactive”.
For `NC(=O)C(F)(F)C(F)(F)C(F)(F)C(F)(F)C(N)=O`, the call was inactive.
Regarding `OCC(F)(F)C(F)(F)C(F)(F)C(F)(F)C(F)(F)C(F)(F)C(F)(F)C(F)(F)CO`, the compound was classed as inactive.
On to `FC(F)(F)C(F)(F)C(F)(F)CC1CO1` (stereo not given), for which the compound was called inactive.

The values are drawn from PubChem BioAssay (EPA / NIEHS).
